Data: PMC11062922 (Nature Chemical Biology, 2023)
Read-outs that look alike come from different tables or passages of the source.

Assays:
Parameters in all cases: species or system human, MV4-11 + K-562 + COLO205 + SK-N-BE2 + OVCAR-8
CAMK4 = conditions: read-out: apparent Kd; compound concentrations:100 nM and 1000 nM (sheet 'Samples'); n = 1
CDK10 = conditions: read-out: apparent Kd; compound concentrations:100 nM and 1000 nM (sheet 'Samples'); n = 1
CDK6 = conditions: read-out: apparent Kd; compound concentrations:100 nM and 1000 nM (sheet 'Samples'); n = 1
HSP90B1 = conditions: read-out: apparent Kd; compound concentrations:100 nM and 1000 nM (sheet 'Samples'); n = 1
MAPK9 = conditions: read-out: apparent Kd; compound concentrations:100 nM and 1000 nM (sheet 'Samples'); n = 1
CDC42BPB = conditions: read-out: apparent Kd; compound concentrations:100 nM and 1000 nM (sheet 'Samples'); n = 1
PKN1 = conditions: read-out: apparent Kd; compound concentrations:100 nM and 1000 nM (sheet 'Samples'); n = 1
PRKACA = conditions: read-out: apparent Kd; compound concentrations:100 nM and 1000 nM (sheet 'Samples'); n = 1
PRKACB = conditions: read-out: apparent Kd; compound concentrations:100 nM and 1000 nM (sheet 'Samples'); n = 1
PRKG1 = conditions: read-out: apparent Kd; compound concentrations:100 nM and 1000 nM (sheet 'Samples'); n = 1
PRKX;PRKY = conditions: read-out: apparent Kd; compound concentrations:100 nM and 1000 nM (sheet 'Samples'); n = 1
ROCK1 = conditions: read-out: apparent Kd; compound concentrations:100 nM and 1000 nM (sheet 'Samples'); n = 1
ROCK2 = conditions: read-out: apparent Kd; compound concentrations:100 nM and 1000 nM (sheet 'Samples'); n = 1
RPS6KB1 = conditions: read-out: apparent Kd; compound concentrations:100 nM and 1000 nM (sheet 'Samples'); n = 1
CDC42BPG = conditions: read-out: apparent Kd, n = 1
MAPK11 = conditions: read-out: apparent Kd; compound concentrations: 100 nM and 1000 nM (sheet 'Samples'), CATDS: 0.59050582210334401; n = 1
MAPK14 = conditions: read-out: apparent Kd; compound concentrations: 100 nM and 1000 nM (sheet 'Samples'), CATDS: 0.223513912329704; n = 1
MAPKAPK2 = conditions: read-out: apparent Kd; compound concentrations: 100 nM and 1000 nM (sheet 'Samples'), CATDS: 0.33085096444850498; n = 1
CDC42BPA = conditions: read-out: apparent Kd; compound concentrations:100 nM and 1000 nM (sheet 'Samples'); n = 1
CDKL5 = conditions: read-out: apparent Kd; compound concentrations:100 nM and 1000 nM (sheet 'Samples'); n = 1
GRK6 = conditions: read-out: apparent Kd; compound concentrations:100 nM and 1000 nM (sheet 'Samples'); n = 1
LATS1 = conditions: read-out: apparent Kd; compound concentrations:100 nM and 1000 nM (sheet 'Samples'); n = 1
PKN2 = conditions: read-out: apparent Kd; compound concentrations:100 nM and 1000 nM (sheet 'Samples'); n = 1
PKN3 = conditions: read-out: apparent Kd; compound concentrations:100 nM and 1000 nM (sheet 'Samples'); n = 1
PRKAA1 = conditions: read-out: apparent Kd; compound concentrations:100 nM and 1000 nM (sheet 'Samples'); n = 1
PRKAG1 = conditions: read-out: apparent Kd; compound concentrations:100 nM and 1000 nM (sheet 'Samples'); n = 1
PRKAG2 = conditions: read-out: apparent Kd; compound concentrations:100 nM and 1000 nM (sheet 'Samples'); n = 1
PRKCA = conditions: read-out: apparent Kd; compound concentrations:100 nM and 1000 nM (sheet 'Samples'); n = 1
PRKCD = conditions: read-out: apparent Kd; compound concentrations:100 nM and 1000 nM (sheet 'Samples'); n = 1
RPS6KA5 = conditions: read-out: apparent Kd; compound concentrations:100 nM and 1000 nM (sheet 'Samples'); n = 1

Question: With `FC(F)(F)c1cc(Nc2nccc(-c3c(-c4ccc(Cl)cc4)nn4ncccc34)n2)ccc1Cl` [GW829351X] as the compound, how does the potency estimated from few doses (CAMK4) read?
Answer: 2170 nM

Question: And the potency estimated from few doses (CDK10)?
Answer: 1110 nM

Question: And the potency estimated from few doses (CDK6)?
Answer: 1600 nM

Question: And the potency estimated from few doses (HSP90B1)?
Answer: 114 nM

Question: What about the potency estimated from few doses (MAPK9) of the same compound?
Answer: 1950 nM

Question: For `Cl.Cl.NC[C@H](Cc1ccc(C(F)(F)F)cc1)NC(=O)c1cc(Br)c(-c2ccnc3[nH]ccc23)s1.NC[C@H](Cc1ccc(C(F)(F)F)cc1)NC(=O)c1cc(Br)c(-c2ccnc3[nH]ccc23)s1` [GSK1487252A], which potency estimated from few doses (CDC42BPB) is on record?
Answer: 2460 nM

Question: And the potency estimated from few doses (PKN1)?
Answer: 2080 nM

Question: What about the potency estimated from few doses (PRKACA) of the same compound?
Answer: 20.5 nM

Question: And the potency estimated from few doses (PRKACB)?
Answer: 60.6 nM

Question: What about the potency estimated from few doses (PRKG1) of the same compound?
Answer: 30.2 nM

Question: And the potency estimated from few doses (PRKX;PRKY)?
Answer: 593 nM

Question: What about the potency estimated from few doses (ROCK1) of the same compound?
Answer: 217 nM

Question: And the potency estimated from few doses (ROCK2)?
Answer: 180 nM

Question: And the potency estimated from few doses (RPS6KB1)?
Answer: 461 nM

Question: How did the potency estimated from few doses (CDC42BPG; compound concentrations: 100 nM and 1000 nM (sheet 'Samples'), CATDS: 0.14684216194917399) turn out when `Nc1c(C(=O)c2cccc(-c3ccc[n+]([O-])c3)c2)cnn1-c1ccc(F)cc1F` [RO1166259-000] was run?
Answer: 1410 nM

Question: What about the potency estimated from few doses (MAPK11) of the same compound?
Answer: 10.2 nM

Question: What about the potency estimated from few doses (MAPK14) of the same compound?
Answer: 100 nM

Question: What about the potency estimated from few doses (MAPKAPK2) of the same compound?
Answer: 31.2 nM

Question: What does the source list for `COc1ccc(C[C@@H](CN)NC(=O)c2cc(Br)c(-c3ccnc4[nH]ccc34)s2)cc1.COc1ccc(C[C@@H](CN)NC(=O)c2cc(Br)c(-c3ccnc4[nH]ccc34)s2)cc1.Cl.Cl` [GSK1389063A]?
Answer: potency estimated from few doses (CDC42BPA): 757 nM; potency estimated from few doses (CDC42BPB): 80.7 nM; potency estimated from few doses (CDC42BPG; compound concentrations:100 nM and 1000 nM (sheet 'Samples')): 21.2 nM; potency estimated from few doses (CDKL5): 1370 nM; potency estimated from few doses (GRK6): 93 nM; potency estimated from few doses (LATS1): 287 nM; potency estimated from few doses (PKN1): 339 nM; potency estimated from few doses (PKN2): 897 nM; potency estimated from few doses (PKN3): 921 nM; potency estimated from few doses (PRKAA1): 1570 nM; potency estimated from few doses (PRKACA): 11.7 nM; potency estimated from few doses (PRKACB): 23.5 nM; potency estimated from few doses (PRKAG1): 976 nM; potency estimated from few doses (PRKAG2): 863 nM; potency estimated from few doses (PRKCA): 2340 nM; potency estimated from few doses (PRKCD): 1750 nM; potency estimated from few doses (PRKG1): 27.3 nM; potency estimated from few doses (PRKX;PRKY): 127 nM; potency estimated from few doses (ROCK1): 17.9 nM; potency estimated from few doses (ROCK2): 21.5 nM; potency estimated from few doses (RPS6KA5): 899 nM; potency estimated from few doses (RPS6KB1): 130 nM
